Records with an inconclusive call do not appear. Calls of active or inactive are those of the source. Unless noted, calls come from the whole dose curve; as a rule, active = well fitted curve in either direction with a large enough effect (not every such curve was filed as active); inconclusive = small, poorly fitted or top-dose-only effect, or another doubt; inactive = flat fitted curve, though single readings scatter.
How the values were obtained:
[1] = biological target: Lysosomal acid glucosylceramidase (Homo sapiens) (UniProt P04062); experiment: Glucocerebrosidase-p2 (AID 348; in the data active = potency below about 10 µM; note: potency is the fitted concentration of half-maximal effect); details: purified GBA, blue fluorogenic substrate, 40 min
Method in brief: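 Compounds titrated from 0.6 nM upwards against 0.2 nM enzyme in pH 5.9 citric acid/KH2PO4, taurocholate, tween-20; blue fluorogenic substrate 80 uM, 40 min room temperature, stopped and read Ex 365/Em 440 for AC50.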

[2] = AP1 Signaling Pathway (AID 357); details: ME-180 AP-1-bla reporter, EGF-induced, beta-lactamase ratio, 5 h; at 7.69 µM (top of the series) unless noted;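 note: ME-180 reporter cells stimulated with EGF at its EC50 level; % is set by controls: 0 for no effect and ±100 for the full control effect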
Method in brief: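 Modulation of EGF-driven AP-1 transcription was assessed with a beta-lactamase reporter in ME-180 cells. Compound and EC50 EGF were co-incubated 5 hours at 37 °C before 2.5-hour CCF4 loading at room temperature and dual-emission reading.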

[3] = biological target: Cytochrome P450 1A2 (Homo sapiens) (UniProt P05177); experiment: p450-cyp1a2 (AID 410; calls by dose curve; note: potency is the fitted concentration of half-maximal effect;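 for activity change, negative = inhibition: -100% = full effect of reference inhibitor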); details: recombinant CYP1A2, luciferin-ME demethylation, luminescence; series mostly up to 57 µM
Method in brief: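 Inhibition was calculated relative to 57 uM furafylline (full inhibition). The reaction used human CYP1A2 at 20nM with Luciferin-ME at its Km, 100uM, driven by an NADPH-regenerating system for 60 min at room temperature.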

[4] = NFAT Signaling Pathway (AID 444); details: Jurkat NFAT-bla M1, carbachol, beta-lactamase ratio, 5 h; at 7.69 µM (top of the series) unless noted;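 note: carbachol stimulus at about its EC50 of 1 µM final; % is set by controls: 0 for no effect and ±100 for the full control effect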
Method in brief: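 Jurkat cells with NFAT-driven β-lactamase reporter and co-expressed M1 receptor, stimulated with carbachol (final 1 uM, ~EC50), compound titration, 5 h at 37 °C. CCF4 loaded 1 h at RT; 460/530 nm ratio gave %activity and AC50.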

[5] = Stat Signaling Pathway (AID 446); details: ME-180 SIE beta-lactamase reporter, IL-6 stimulated, 5 h; at 7.69 µM (top of the series) unless noted;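 note: ME-180 cervical cancer cells given 40 pM IL-6 alongside compound; SIE-controlled beta-lactamase reporter measured as 460/530 nm FRET emission ratio; % is set by controls: 0 for no effect and ±100 for the full control effect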
Method in brief: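 Reporter line: ME-180 cervical carcinoma, SIE-beta-lactamase. Treatment: compound with 40 pM IL-6, 5 hrs, 37 C, in low-serum OPTI-MEM with 10 mM HEPES pH 7.3. Detection: 460/530 nm fluorescence.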

[6] = biological target: Glucocorticoid receptor (Homo sapiens) (UniProt P04150); experiment: GR-EFC Redistribution (AID 451; calls by dose curve; note: potency is the fitted concentration of half-maximal effect); details: CHO-K1 GR-EFC translocation, beta-gal luminescence, 2 h
Method in brief: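 CHO-K1 cells expressing nuclear EA and GR-ED fragments of b-gal; compounds titrated up to 46 uM final, 2 h at 37 C. GR nuclear translocation read as complemented b-gal luminescence after 1 h RT detection.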

[7] = biological target: Mitogen-activated protein kinase 10 (Mus musculus) (UniProt Q61831); experiment: JNK3 AlphaScreen Assay (AID 530); details: JNK3 lysate, c-Jun phosphorylation; series mostly up to 57.1 µM;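 note: kinase came from lysate of stimulated human HepG2 cells; signal reports phosphorylation of biotinylated GST-cJun 1-79 at Ser73 with 10 µM ATP; % is set by controls: 0 for no effect and ±100 for the full control effect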
Method in brief: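 qHTS format: compounds tested as titrations against IL-1beta/TNF-alpha-activated HepG2 lysate JNK3 with biotin-GST-cJun substrate and 10 uM ATP at room temperature. Loss of anti-phospho-cJun AlphaScreen signal indicates inhibition.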

[8] = biological target: 3',5'-cyclic-AMP phosphodiesterase 4B (Homo sapiens) (UniProt Q07343); experiment: qHTS Assay for Inhibitors of PDE-IV (AID 607; active = well fitted activation curve with a large enough effect in the main read-out, with a control signal flat, not every such curve was filed as active; note: % of control where 0% means no effect); details: HEK293 ACTOne CNG channel cells, membrane potential fluorescence; series mostly up to 22.9 µM
Method in brief: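 Cell-based read-out of cAMP via a modified cyclic nucleotide-gated channel and membrane potential dye (535/590 nm) in HEK293 cells expressing PDE4 endogenously. Compounds tested up to 22.9 uM final; 100 uM RO 20-1724 reference.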

[9] = biological target: Cytochrome P450 3A4 (Homo sapiens) (UniProt P08684); experiment: qHTS Assay for Activators of Cytochrome P450 3A4 (AID 885; active = well fitted curve in the direction sought with a large enough effect; an effect the other way counts as inactive or inconclusive; note: nearly all actives have a fitted effect of over 65% in size); details: recombinant CYP3A4, Luciferin-PPXE luminescence, 60 min; series mostly up to 57.1 µM
Method in brief: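 Signal was normalized against complete inhibition by 57 uM ketoconazole. The reaction used 20nM CYP3A4 with 25uM Luciferin-PPXE, 10-min compound preincubation and a 60-min NADPH-supported step at RT.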

[10] = biological target: Cytochrome P450 2C19 (Homo sapiens) (UniProt P33261); experiment: qHTS Assay for Inhibitors and Substrates of Cytochrome P450 2C19 (AID 899; active = well fitted curve in the direction sought with a large enough effect; an effect the other way counts as inactive or inconclusive; note: nearly all actives have a fitted effect of over 60% in size; note: potency is the fitted concentration of half-maximal effect); details: recombinant CYP2C19, luciferin-H EGE luminescence; series mostly up to 57.1 µM
Method in brief: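 Signal comes from luciferase acting on luciferin released by CYP2C19-mediated hydroxylation of Luciferin-H EGE, 10uM (KM). Assay mix: 5nM enzyme, 50mM KPO4; 60 min at 37C with NADPH regeneration. Data normalized against 57uM ketoconazole.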

[11] = qHTS Assay for Lipid Storage Modulators (AID 1519; calls by dose curve); details: Drosophila S3 cells, BODIPY lipid droplet/cell ratio, laser cytometry, cells loaded with oleic acid; for activity change, negative = inhibition: at 57.5 µM (top of the series)
Method in brief: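 Cells seeded at 5,000 per well were treated with compounds over a concentration series and loaded with oleic acid (400 uM, as added). Lipid droplet fluorescence (488 nm excitation, 500-530 nm channel) was read by laser-scanning cytometry and normalized to 20 uM Triacsin C.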

[12] = Primary qHTS for small molecule stabilizers of the endoplasmic reticulum resident proteome: Secreted ER Calcium Modulated Protein (SERCaMP) assay (AID 1508630; active = well fitted curve in the direction sought with a large enough effect; an effect the other way counts as inactive or inconclusive; note: % is set by controls: 0 for no effect and ±100 for the full control effect); details: SH-SY5Y GLuc-SERCaMP (Gaussia luciferase released on ER calcium loss) secretion, thapsigargin, luminescence; series mostly up to 38.4 µM
Method in brief: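 GLuc-SERCaMP-expressing SH-SY5Y cells, pretreated 16 h with compound, are challenged with thapsigargin to empty ER calcium stores; after 4 h, coelenterazine is added directly to the medium and luminescence is imaged.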

[13] = measured here: cell count channel max response
[14] = measured here: lipid channel max response

Cytochrome P450 1A2 (Homo sapiens), sequence (P05177 whole entry, looked up): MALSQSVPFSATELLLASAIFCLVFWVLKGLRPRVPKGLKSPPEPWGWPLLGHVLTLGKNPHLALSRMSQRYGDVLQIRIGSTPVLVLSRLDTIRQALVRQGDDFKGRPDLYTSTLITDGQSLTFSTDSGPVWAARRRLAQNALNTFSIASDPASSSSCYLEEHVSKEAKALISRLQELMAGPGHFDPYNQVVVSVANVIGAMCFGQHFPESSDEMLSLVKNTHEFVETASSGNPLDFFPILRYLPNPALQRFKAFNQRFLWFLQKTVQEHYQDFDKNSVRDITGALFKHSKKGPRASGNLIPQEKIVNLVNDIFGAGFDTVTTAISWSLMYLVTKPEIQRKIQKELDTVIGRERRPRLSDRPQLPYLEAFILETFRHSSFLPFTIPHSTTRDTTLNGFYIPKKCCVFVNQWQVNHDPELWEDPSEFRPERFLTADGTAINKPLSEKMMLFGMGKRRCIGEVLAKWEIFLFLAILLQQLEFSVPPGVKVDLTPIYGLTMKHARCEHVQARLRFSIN
Lysosomal acid glucosylceramidase (Homo sapiens), sequence (P04062 whole entry, looked up): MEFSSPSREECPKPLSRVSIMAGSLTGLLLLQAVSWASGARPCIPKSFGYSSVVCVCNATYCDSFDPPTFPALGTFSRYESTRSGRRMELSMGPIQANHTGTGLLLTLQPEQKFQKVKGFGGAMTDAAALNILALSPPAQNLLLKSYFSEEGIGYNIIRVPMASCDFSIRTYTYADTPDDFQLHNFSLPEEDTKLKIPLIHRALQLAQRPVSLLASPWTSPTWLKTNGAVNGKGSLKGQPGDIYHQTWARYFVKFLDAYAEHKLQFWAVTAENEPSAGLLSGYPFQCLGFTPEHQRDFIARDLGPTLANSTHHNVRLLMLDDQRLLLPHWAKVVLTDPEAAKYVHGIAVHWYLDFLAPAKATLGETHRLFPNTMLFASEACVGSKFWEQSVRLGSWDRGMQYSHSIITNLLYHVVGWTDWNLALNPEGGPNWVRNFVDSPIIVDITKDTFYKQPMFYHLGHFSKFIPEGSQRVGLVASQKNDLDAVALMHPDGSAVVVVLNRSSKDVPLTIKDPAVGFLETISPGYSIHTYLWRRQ
Glucocorticoid receptor (Homo sapiens), sequence (P04150 whole entry, looked up, the tested form may be a part): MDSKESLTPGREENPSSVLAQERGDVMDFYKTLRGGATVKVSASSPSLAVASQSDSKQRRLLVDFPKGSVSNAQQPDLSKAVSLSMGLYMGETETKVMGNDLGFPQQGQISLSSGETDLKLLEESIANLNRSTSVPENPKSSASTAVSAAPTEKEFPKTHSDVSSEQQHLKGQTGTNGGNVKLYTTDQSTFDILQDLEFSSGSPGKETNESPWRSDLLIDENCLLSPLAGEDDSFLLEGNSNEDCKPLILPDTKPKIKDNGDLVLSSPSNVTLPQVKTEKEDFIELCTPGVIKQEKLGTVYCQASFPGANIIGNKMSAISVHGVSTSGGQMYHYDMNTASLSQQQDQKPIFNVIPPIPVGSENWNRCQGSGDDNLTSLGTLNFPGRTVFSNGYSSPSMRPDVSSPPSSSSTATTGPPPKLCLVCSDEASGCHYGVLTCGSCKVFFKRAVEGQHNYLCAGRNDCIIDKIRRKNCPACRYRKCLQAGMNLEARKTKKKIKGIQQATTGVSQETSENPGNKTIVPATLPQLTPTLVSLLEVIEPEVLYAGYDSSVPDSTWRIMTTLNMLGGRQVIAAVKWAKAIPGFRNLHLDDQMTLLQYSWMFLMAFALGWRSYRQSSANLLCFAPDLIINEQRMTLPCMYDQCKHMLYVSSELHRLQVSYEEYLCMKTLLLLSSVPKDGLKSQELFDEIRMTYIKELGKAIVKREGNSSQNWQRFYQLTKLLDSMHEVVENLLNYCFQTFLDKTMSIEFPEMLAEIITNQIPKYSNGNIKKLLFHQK
Cytochrome P450 3A4 (Homo sapiens), sequence (P08684 whole entry, looked up): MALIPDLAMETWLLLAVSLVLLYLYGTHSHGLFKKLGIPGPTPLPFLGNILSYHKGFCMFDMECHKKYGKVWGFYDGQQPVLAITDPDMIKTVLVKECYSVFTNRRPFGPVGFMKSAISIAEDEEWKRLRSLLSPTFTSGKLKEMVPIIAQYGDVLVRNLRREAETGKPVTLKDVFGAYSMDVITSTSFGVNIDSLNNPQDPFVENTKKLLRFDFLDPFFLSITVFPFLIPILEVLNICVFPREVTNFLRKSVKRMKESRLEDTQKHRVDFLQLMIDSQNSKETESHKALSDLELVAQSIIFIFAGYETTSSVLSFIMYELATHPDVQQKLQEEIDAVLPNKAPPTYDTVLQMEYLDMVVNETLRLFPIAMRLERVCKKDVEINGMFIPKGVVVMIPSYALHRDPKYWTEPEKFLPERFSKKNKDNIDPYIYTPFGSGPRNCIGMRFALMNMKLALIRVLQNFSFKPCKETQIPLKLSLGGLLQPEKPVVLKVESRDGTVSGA
3',5'-cyclic-AMP phosphodiesterase 4B (Homo sapiens), sequence (Q07343 whole entry, looked up): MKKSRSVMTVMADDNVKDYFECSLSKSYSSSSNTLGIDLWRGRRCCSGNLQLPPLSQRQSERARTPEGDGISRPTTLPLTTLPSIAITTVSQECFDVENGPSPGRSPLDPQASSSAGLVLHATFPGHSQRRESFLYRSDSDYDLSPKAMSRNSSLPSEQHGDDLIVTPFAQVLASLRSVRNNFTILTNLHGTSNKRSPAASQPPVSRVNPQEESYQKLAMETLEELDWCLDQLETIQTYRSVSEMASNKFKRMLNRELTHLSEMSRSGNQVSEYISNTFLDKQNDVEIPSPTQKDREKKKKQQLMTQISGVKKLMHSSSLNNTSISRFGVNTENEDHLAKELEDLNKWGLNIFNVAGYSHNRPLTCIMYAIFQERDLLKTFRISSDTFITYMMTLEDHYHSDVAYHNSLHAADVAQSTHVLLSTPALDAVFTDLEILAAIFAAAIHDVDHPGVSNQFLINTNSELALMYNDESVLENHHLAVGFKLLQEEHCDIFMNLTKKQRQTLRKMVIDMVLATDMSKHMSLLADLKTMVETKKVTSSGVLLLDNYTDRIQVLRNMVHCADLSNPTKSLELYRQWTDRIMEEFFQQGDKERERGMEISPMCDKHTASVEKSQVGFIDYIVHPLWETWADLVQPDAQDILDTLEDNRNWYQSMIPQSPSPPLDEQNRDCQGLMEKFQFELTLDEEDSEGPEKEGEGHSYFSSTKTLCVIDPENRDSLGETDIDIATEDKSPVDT
Cytochrome P450 2C19 (Homo sapiens), sequence (P33261 whole entry, looked up): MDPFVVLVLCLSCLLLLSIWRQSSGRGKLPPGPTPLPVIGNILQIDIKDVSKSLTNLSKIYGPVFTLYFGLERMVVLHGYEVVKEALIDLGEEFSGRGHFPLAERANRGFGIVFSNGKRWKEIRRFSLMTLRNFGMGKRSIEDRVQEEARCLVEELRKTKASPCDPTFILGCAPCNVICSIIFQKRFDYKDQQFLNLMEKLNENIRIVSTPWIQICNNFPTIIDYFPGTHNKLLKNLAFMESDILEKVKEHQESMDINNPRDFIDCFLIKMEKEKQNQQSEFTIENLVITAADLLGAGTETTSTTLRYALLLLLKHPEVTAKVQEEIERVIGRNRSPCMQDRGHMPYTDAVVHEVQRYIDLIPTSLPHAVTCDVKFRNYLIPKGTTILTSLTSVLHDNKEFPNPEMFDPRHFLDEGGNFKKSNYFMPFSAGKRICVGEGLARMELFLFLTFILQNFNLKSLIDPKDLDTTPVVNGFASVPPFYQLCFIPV

Structure (SMILES) | Potency [1] | activity change, negative = inhibition [2] | Potency [3] | activity change, negative = inhibition [4] | activity, negative = inhibition [5] | Potency [6] | outcome [7] | Potency [8] | Potency [9] | Potency [10] | activity change, negative = inhibition [11] | max response [11, 13] | max response [11, 14] | Potency [12]
O=C(c1cnccn1)N1CCC2(CCCN(c3ccccc3)C2)CC1 | > 11.4 µM (inactive) | 13.8% (inactive) | inactive | 5.12% (inactive) | -11.6% (inactive) | > 46 µM (inactive) | inactive | inactive | inactive | 0.501 µM (active) | 4.73% (inactive) | 21.1% | 29.2% | inactive
COc1ccc(C(=O)N2CCC[C@@]3(CCN(C(=O)Nc4ccccc4)C3)C2)cc1 | > 11.4 µM (inactive) | -19.4% (inactive) | 15.8 µM (active) | 12.1% (inactive) | -4.43% (inactive) | > 46 µM (inactive) | inactive | inactive | inactive | – | 10.7% (inactive) | 8.67% | 24.1% | inactive
Cc1noc(C)c1C(=O)N1CCC2(CCCN(Cc3nccs3)C2)CC1 | > 11.4 µM (inactive) | -7.07% (inactive) | inactive | -16.6% (inactive) | -1.5% (inactive) | > 46 µM (inactive) | inactive | inactive | inactive | – | 5.37% (inactive) | 14.6% | 22.3% | inactive
COCC(=O)N1CCC2(CCCN(C(=O)Nc3ccc(OC)cc3)C2)CC1 | > 11.4 µM (inactive) | -3.98% (inactive) | inactive | 13.5% (inactive) | -3.45% (inactive) | > 46 µM (inactive) | inactive | inactive | inactive | inactive | 5.43% (inactive) | 13.8% | 18.7% | inactive
COCC(=O)N1CCC[C@@]2(CCN(Cc3ccc(C#N)cc3)C2)C1 | > 11.4 µM (inactive) | -13.6% (inactive) | inactive | 4.93% (inactive) | 5.14% (inactive) | > 46 µM (inactive) | inactive | inactive | inactive | – | 5.07% (inactive) | 7.03% | 15.9% | inactive
Cn1cccc1C(=O)N1CCC[C@@]2(CCN(c3ccccn3)C2)C1 | > 11.4 µM (inactive) | 0.459% (inactive) | 31.6 µM (active) | -3.64% (inactive) | -2.5% (inactive) | > 46 µM (inactive) | inactive | inactive | inactive | – | 4.31% (inactive) | 20% | 28% | inactive

Reference: PubChem BioAssay (NCATS)
